The supplement of paper PMC11577813, “Eurasian spruce bark beetle detects lanierone using a highly expressed specialist odorant receptor, present in several functional sensillum types” (BMC Biology, 2024)
± gives the standard deviation of the averaged measurements.

What follows are compounds tested on (+)-trans-4-thujanol A-neuron OSN class (assay: net action potential response of A-neuron (blank-subtracted) (spikes/s (Hz)); higher = stronger excitation). Settings: 10 µg on filter paper; neuron: A neuron (large spike amplitude).
Procedure: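 Single sensillum recordings from antennal olfactory sensilla of live adult Ips typographus. Each compound was 10 µg in paraffin oil on filter paper, delivered as a 0.5 s puff. Net response = spikes in the first 0.5 s of response minus the 0.5 s pre-stimulus count, doubled to give Hz, with blank response subtracted. Values are for the large-spike A-neuron class of each of seven sensillum types that co-house the lanierone B-neuron; N = 1-4 sensilla, averaged.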

Row | SMILES | net action potential response
1 | C=CCc1ccc(OC)cc1 [Estragole] | 1 ± 2
2 | O=Cc1ccccc1 [Benzaldehyde] | -0.5 ± 1.9
3 | Cc1ccccc1 [Toluene] | 0.5 ± 2.5
